PubChem BioAssay (NCATS)
Results filed as inconclusive are left out. Activity calls are given as the source filed them. Calls come from the whole dose curve; as a rule, active = well fitted curve in the direction sought with a large enough effect; inconclusive = small, poorly fitted or top-dose-only effect, or another doubt; inactive = no such curve, though single readings can be large; an effect the other way counts as inactive or inconclusive.

Columns and labels:
[1] = target: Cellular tumor antigen p53 (Homo sapiens) (UniProt P04637); test: Primary qHTS for small molecule compounds that upregulate eGFP-tagged delta133p53alpha (in N-terminal) cells. (AID 2060322); details: NCI-H358 eGFP-delta133p53alpha fluorescence, 24 h; activation: stronger effect = higher value;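 note: cells pre-induced with doxycycline then dosed without doxycycline; series mostly up to about 56 µM; 0% = DMSO vehicle and 100% = reference activator; nearly all actives have a fitted effect of over 75% in size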
Cellular tumor antigen p53 (Homo sapiens), sequence (P04637 whole entry, looked up): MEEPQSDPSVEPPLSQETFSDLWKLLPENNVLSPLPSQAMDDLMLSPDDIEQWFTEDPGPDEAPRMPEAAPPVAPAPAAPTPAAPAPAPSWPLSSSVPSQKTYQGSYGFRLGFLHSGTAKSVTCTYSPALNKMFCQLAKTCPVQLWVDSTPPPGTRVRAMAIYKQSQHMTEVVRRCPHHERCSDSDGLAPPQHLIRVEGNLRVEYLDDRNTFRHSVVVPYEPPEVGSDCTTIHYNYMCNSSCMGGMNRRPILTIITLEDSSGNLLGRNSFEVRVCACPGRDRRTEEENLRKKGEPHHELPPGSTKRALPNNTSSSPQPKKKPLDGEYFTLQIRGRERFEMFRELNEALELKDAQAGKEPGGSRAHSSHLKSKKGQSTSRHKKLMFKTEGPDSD
How it was run: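 NCI-H358 cells pre-induced 24 h with 10 ng/ml doxycycline for eGFP-delta133p53alpha, plated dox-free and exposed 24 h at 37C to titrated compounds. Fixed, Hoechst-stained; gated GFP peak intensity by laser scanning cytometry, normalized to DMSO (0%) and 57.5 uM 5-azacytidine (100%).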

[2] = target: Aldehyde dehydrogenase, mitochondrial (Homo sapiens) (UniProt P05091); test: qHTS for Inhibitors of the Aldehyde Dehydrogenase Family (ALDH2) Primary screen (AID 2061308);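 note: plate controls were vehicle for no effect and reference inhibitor for full effect; nearly all actives have a fitted effect of over 55% in size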
[3] = target: Retinaldehyde dehydrogenase 3 (Homo sapiens) (UniProt P47895); test: qHTS for Inhibitors of the Aldehyde Dehydrogenase Family (ALDH1A3) Primary screen (AID 2061315);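 note: plate controls were DMSO vehicle for no effect and reference inhibitor for full effect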

COC(=O)C1=C2Nc3ccccc3C23CCN2CCCC(C(C)O)(C1)C23 (configuration not stated)
inactive: activation [1] 18.8% | Potency [2] | Potency [3]

C/C(=C/CO)CCC1C(C)CCC2C(C)(C)CCCC12C (configuration not stated)
inactive: activation [1] -9.92% | Potency [2] | Potency [3]

COCCOCCOc1ccc(C2=N[C@@](C)(C(=O)O)CS2)c(O)c1
inactive: activation [1] 1.67% | Potency [2] | Potency [3]

C=C1CCC[C@]2(C)CC[C@@](O)(C(=C)C(=O)O)C[C@@H]12
inactive: activation [1] 24.1% | Potency [2] | Potency [3]

COc1cc(C2Oc3c(O)cc(CCCO)cc3C2CO)ccc1O[C@H]1O[C@H](C)[C@@H](O)[C@H](O)[C@@H]1O (some centres not stated)
inactive: activation [1] -19.1% | Potency [2] | Potency [3]

C=C1C(=O)O[C@H](CCC)[C@H]1C(=O)O
inactive: activation [1] -1.67% | Potency [2] | Potency [3]

CC1=C2C(=O)C=C(CO[C@@H]3O[C@H](CO)[C@@H](O)[C@H](O)[C@H]3O)[C@@H]2[C@H]2OC(=O)[C@H](C)[C@@H]2[C@@H](O)C1
inactive: activation [1] -7.63% | Potency [2] | Potency [3]

CC1(C(=O)O)CCCC2(C)C3=CCC4CC3(CCC12)CC4CO (configuration not stated)
inactive: activation [1] 3.82% | Potency [2] | Potency [3]

Cc1ccc2c(c1)C=Cc1cc(C)ccc1C2c1cn(Cc2ccc(C(=O)Nc3nn[nH]n3)o2)c(=O)[nH]c1=S
inactive: activation [1] -8.33% | Potency [2] | Potency [3]

CC1OC(OC2C(C)OC(OC3C(O)C(CO)OC(O[C@H]4CC[C@@]5(C)C(CC[C@]6(C)C5CC=C5C7[C@@H](C)[C@H](C)CC[C@]7(C(=O)O)CC[C@]56C(=O)O)C4(C)C)C3O)C(O)C2O)C(O)C(O)C1O (some centres not stated)
inactive: activation [1] 3.82% | Potency [2] | Potency [3]

COc1cc(CN(CCN)C(=O)c2cccs2)ccc1OCc1ccccc1
inactive: activation [1] 24.3% | Potency [2] | Potency [3]

CC(=O)O[C@@H]1[C@H](OC(C)=O)C[C@@]2(C)C(CC[C@@H](C)[C@]23Cc2c(O)cc4c(c2O3)CN([C@@H](CCC(=O)O)C(=O)O)C4=O)C1(C)C (some centres not stated)
inactive: activation [1] -9.92% | Potency [2] | Potency [3]

Cc1nc2sc(C(=O)NCc3ccncc3)c(N)c2c(C)c1Cl
inactive: activation [1] 11% | Potency [2] | Potency [3]

C=C[C@@]12COC(=O)C(=C)[C@@H]1[C@@H](O)[C@H](C(=C)C(=O)OC)[C@@H](O)C2
inactive: activation [1] -7.63% | Potency [2] | Potency [3]

C[C@@H]1CC[C@]2(C(=O)O)CC[C@]3(C)C(=CCC4[C@@]5(C)CC[C@H](O)[C@](C)(C(=O)O)C5CC[C@]43C)C2[C@]1(C)O (some centres not stated)
inactive: activation [1] 8.4% | Potency [2] | Potency [3]

CC(=O)[C@@H]1CC[C@]2(C(=O)O)CC[C@]3(C)C(CCC4[C@@]5(C)CC[C@H](O)C(C)(C)C5CC[C@]43C)C12 (some centres not stated)
inactive: activation [1] 8.4% | Potency [2] | Potency [3]

CC(C)C1(O[C@@H]2O[C@H](CO)[C@@H](O)[C@H](O)[C@H]2O)CC=C(CO)CC1 (some centres not stated)
inactive: activation [1] 17.9% | Potency [2] | Potency [3]

C=C1CC[C@H]2[C@@](C)(CCC(O)[C@@]2(C)CO)[C@@H]1/C=C/C(=C\C(=O)O)C(=O)O (some centres not stated)
inactive: activation [1] -2.29% | Potency [2] | Potency [3]

CC(C)(C)c1ccc(S(=O)(=O)Nc2ccc(Cl)cc2C(=O)c2cc[n+]([O-])cc2)cc1
inactive: activation [1] -16.3% | Potency [2] | Potency [3]

CCCN(CCc1ccsc1)C1CCc2c(O)cccc2C1 (configuration not stated)
inactive: activation [1] 2.68% | Potency [2] | Potency [3]

CCCCCCCCC(=O)N[C@H](CN1CCCC1)[C@H](O)c1ccc2c(c1)OCCO2
inactive: activation [1] -1% | Potency [2] | Potency [3]

C=CC(C)(O)CC/C=C(/C)C(=O)OC1C(OC2OCC(OC3OC(CO)C(O)C(O)C3O)C(OC3OCC(O)C(OC4OC(C)C(O)C(O)C4O)C3O)C2O)COC(OC(=O)C23CCC(C)(C)CC2C2=CCC4C5(C)CCC(OC6OC(CO)C(OC7OC(CO)C(O)C(OC8OCC(O)C(O)C8O)C7O)C(O)C6O)C(C)(C)C5CCC4(C)C2(C)CC3O)C1O (configuration not stated)
inactive: activation [1] -12.2% | activity change, negative = inhibition [2] 0.572% [at 11.2 µM] | activity change, negative = inhibition [3] 8.04% [at 11.2 µM]

C[C@@H]1O[C@@H](OC[C@H]2O[C@@H](OCCc3ccccc3)[C@H](O)[C@@H](O)[C@@H]2O)[C@H](O)[C@H](O)[C@H]1O
inactive: activation [1] -8.4% | Potency [2] | Potency [3]

COc1cc2ncnc(Nc3ccc(F)c(Cl)c3)c2cc1O
inactive: activation [1] 25.7% | Potency [2] | Potency [3]
